Compound activity deposited in PubChem by National Center for Advancing Translational Sciences (NCATS).
This is a sample that favours compounds with a hit; in the whole collection about 19% have one here.
ELG1 DNA repair = blocks ELG1-dependent DNA repair in HEK293T cells; HEK293T ELG1-luciferase reporter, luminescence, 16 h; DNA damage induced by 5-fluorouridine; Potency, µM (series often up to 46.1 µM), for the others: at the highest dose activity change, negative = inhibition, hits mostly inhibitors; hit rate 2.3% among 330,000; AID 504467; also: potency is read from the fitted curve at half-maximal effect; nearly all actives have a fitted effect of over 55% in size
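5-Fluorouridine DNA damage + compound/DMSO, 2,000 cells/well, 16 h, 37 °C/5% CO2. ONE-Glo, 30 min RT, luminescence. Readout = decrease in reporter signal.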
HT1080 IDH1KD tx = kills HT-1080 cells with IDH1 knockdown | HT-1080 IDH1 knockdown viability, ATP luminescence, 48 h | Potency, µM (highest dose often 46.1 µM), without a hit: top-dose activity, negative = toxicity, actives largely listed as cytotoxic | hit rate 2% among 360,000;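 also: potency is read from the fitted curve at half-maximal effect; 0% = DMSO wells and -100% = cell-free medium wells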
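In this qHTS, HT-1080 cells depleted of IDH1 are exposed for 48 h at 37 °C to compound titrations. Toxicity is scored from CellTiter-Glo luminescence, with DMSO as full viability and medium alone as none.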
DT40 TDP1 no CPT = qHTS for Inhibitors of human tyrosyl-DNA phosphodiesterase 1 (TDP1): qHTS in cells in absence of CPT | DT40 Tdp1-/- hTDP1 cells, no CPT, ATP luminescence, 48 h | Potency, µM (titrated, usually from 46.2 µM), inactives show at the highest dose activity change, negative = growth inhibition, usual class: inhibitors | hit rate 15% among 420,000; also: potency is read from the fitted curve at half-maximal effect; nearly all actives have a fitted effect of over 55% in size
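Growth kinetics read by CellTiter-Glo luminescence after ≥48 hr at 37 °C. Cells: DT40 Tdp1-/- stably carrying human TDP1, 400 per well, compound exposure in the absence of CPT (DMSO vehicle).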
DT40 TDP1 CPT = growth inhibition of DT40 Tdp1-/-;hTDP1 cells with camptothecin (screen for TDP1 inhibitors); chicken DT40 Tdp1-/-;hTDP1 cells + 20 nM CPT, ATP luminescence, 48 h; AID 686979; Potency, µM (highest dose often 46.2 µM), for the others: at the top dose activity change, negative = growth inhibition, usual class: inhibitors; hit rate 12% among 420,000; also: potency is read from the fitted curve at half-maximal effect; nearly all actives have a fitted effect of over 55% in size
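Cell growth measured by CellTiter-Glo luminescence after a minimum 48 h, 37 C compound exposure with 20 nM CPT in Tdp1-knockout DT40 cells stably expressing hTDP1, seeded 400/well; qHTS titration format.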
IL-1B inflam inh = inhibitors of inflammasome signaling (IL-1 beta secretion). hit rate 4.7% among 360,000. activity change, % at 57.5 µM. THP-1 LPS/ATP IL-1B secretion, AlphaLISA, 16 h; hits give low values; in the data active = activity change below about -50%; inconclusive = mostly about -30% to -49%
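Secreted IL-1B measured by AlphaLISA bead assay after 16 h compound exposure of THP-1 cells; compounds (final up to 57.5 uM) added 1 h before LPS (250 ng/mL) and ATP (1.25 mM) stimulation; lower signal means less secretion.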
HT1080NT lethal = kills 2HG-producing HT-1080-NT fibrosarcoma cells; hit rate 1.6% among 360,000; Potency, µM (top dose mostly 46.1 µM), without a hit: at the top dose activity, negative = less viability, usual class: cytotoxic; HT-1080-NT fibrosarcoma viability, CellTiter-Glo ATP luminescence, 48 h;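 also: NT is the 2HG producing partner of a matched IDH1 knockdown line; potency is read from the fitted curve at half-maximal effect; 0% = DMSO-treated cells and -100% = media-only wells without cells; nearly all actives have a fitted effect of over 55% in size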
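HT-1080-NT; 750 cells/well; 5% FBS RPMI; 48 h compound, 37 degrees C; CellTiter-Glo luminescence; curve fitting and curve-class assignment.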
* marks the source's active call; other numbers are inactive results; u = inconclusive; x = no result shown; [ ] = another dose, or the depositor's remark. Unless noted, calls follow the shape of the dose curve; as a rule, active = well fitted curve in the direction sought with a large enough effect; inconclusive = small, poorly fitted or top-dose-only effect, or another doubt; inactive = no such curve, though single readings can be large; an effect the other way counts as inactive or inconclusive. Unless noted, % is scaled to controls: 0 for no effect and ±100 for the full control effect.

SMILES	ELG1 DNA repair	HT1080 IDH1KD tx	DT40 TDP1 no CPT	DT40 TDP1 CPT	IL-1B inflam inh	HT1080NT lethal
CCC1CN(CCC(=O)N2CCCN(C(=O)c3ccco3)CC2)Cc2cc(OC)ccc2O1 (stereo not drawn)	x	x	-5%	-9%[9.04 µM]	x	x
Cc1ccc(OCC(=O)Nc2ccc3nc(SCC(N)=O)sc3c2)cc1	x	x	-23%	-17%	x	x
Cc1noc(C)c1C(=O)Nc1cccc(S(=O)(=O)N2CCOCC2)c1	3%	-1%	0%	-13%	0	-1%
O=C(NCC1CC1)c1onc(CSc2ccncc2)c1C(=O)NCC1CC1	1%	3%	u	u	-23	-7%
COc1cc2cc(CNc3ccccc3)c(=O)n(CC(=O)Nc3ccccc3)c2cc1OC	x	x	18µM*	u	x	x
COc1ccc(C(=O)Nc2ccc(N3CCCC3)cc2)cc1Br	26%	-10%	u	u	-10	-9%
C[C@@H]1CN([C@H](C)CO)S(=O)(=O)c2ccc(C#CCN(C)C)cc2O[C@@H]1CN(C)Cc1ccccc1F	x	2%	u	u	-21	2%
Cn1c(Oc2ccccc2)nc2c1c(=O)n(Cc1ccc(Cl)cc1Cl)c(=O)n2C	x	x	16µM*	15µM*	x	x
CC(C)(C)CC(C)(C)c1ccc(O)c(Cc2ccc(Cl)cc2Cl)c1	x	18µM*	u	u	-72*	3.7µM*
COc1cc(OC)cc(-c2sc3ccc(OC)cc3c2C#CCO)c1	-18%	u	21µM*	u	-18	u
CC[N+]1(C)C2CCC1CC(OC(=O)[C@H]1CCC(C(=O)OC3CC4CCC(C3)[N+]4(C)CC)(c3ccccc3)c3ccccc31)C2 (stereo partly drawn)	x	x	-14%	-7%	x	x
CC(=O)Nc1ccc(-c2ccc(NC(C)=O)cc2)cc1	u	-9%	15%	3%	-4	-13%
COCCNC(=S)N1CCC2CC1c1c(Cl)cccc12 (stereo not drawn)	x	-5%	u	-24%	-1	-7%
CCCN1CCN(CCNC(=O)Nc2cc(C)ccc2OC)CC1	x	x	-6%	6%	x	x
CC(O)(Cc1cccnc1)c1cccs1 (stereo not drawn)	x	28%	0%	9%	21	13%
CCOC(=O)Cn1nc(C)c(NC(=O)c2ccc(Cl)c([N+](=O)[O-])c2)c1C	-14%	-14%	u	-24%	-85*	-15%
O=C(CNc1cccc(Cl)c1)NNC(=S)NCc1ccccc1	-8%	-12%	23µM*	u	-12	-21%
CC(CCc1ccccc1)NC(=O)CCc1cn(C)c2ccccc12 (stereo not drawn)	-10%	18%	18µM*	-1%	-77*	25%
CCc1ccc(NC(=O)C2CCCN(c3nnc(C)c4c(C)n(-c5ccccc5)nc34)C2)cc1 (stereo not drawn)	x	x	9.2µM*	u	x	x
CCOc1ccc(NC(=O)CSc2cn(CC(=O)N3CCCCCC3)c3ccccc23)cc1	x	x	u	23µM*	x	x
O=C(CCN1CCN(c2ccccc2)CC1)N/N=C/c1ccc([N+](=O)[O-])o1	0%	u	u	10µM*	28	-13%
CCN1C(=O)[C@H]2[C@@H](c3ccc(-c4ccc(Cl)c(Cl)c4)cc3)N[C@@](C)(C(=O)OC)[C@H]2C1=O	u	0%	8.2µM*	8.2µM*	-25	-9%
CCc1ccc(O)c(N=Cc2ccccc2O)c1	-1%	u	-15%	u	7	u
CC(=O)N1CCc2c(sc3c2c(=O)n(Cc2ccccc2)c(=O)n3Cc2ccc(C)cc2)C1	x	x	19%	-6%	x	x
COCCn1c(=NC(=O)C2COc3ccccc3O2)sc2cc(S(N)(=O)=O)ccc21 (stereo not drawn)	u	3%	u	u	-8	-1%
NC(=O)c1cc2ccncc2c2ccccc12	1.3µM*	-8%	6.5µM*	13µM*	u	-12%
